# Measurements from PubChem BioAssay AID1159580 (chemical genetic matrix, 2015).
# Among all 5,500 compounds or so, about 2,000 (36%) were called active. Inconclusive results (about 18%) are left out. The list shows a part of the results. A number with no mark means an inactive call. No stated cut-off is given here; in the data, active means normalized growth mostly below about 0.91 (no sharp cut-off); inconclusive means no clear call, values can overlap the other calls; inactive means mostly above about 0.92.
# Assay: chemical genetic growth profiling, strain panel (AID 1159580);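 further: tested at 20 µM; growth read once vehicle control cultures reached saturation at 30 °C; 1 = growth at the plate median or of vehicle wells; lower values mean less growth of the strain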
# Conditions: S. cerevisiae deletion strains, growth OD
# [1] = locus YAL013W, strain DEP1, hits give low values
# [2] = locus YBR229C, strain ROT2, hits give low values
# [3] = locus YDL101C, strain DUN1, hits give low values
# [4] = locus YDL134C, strain PPH21, hits give low values
# [5] = locus YDR150W, strain NUM1, hits give low values
# [6] = locus YEL061C, strain CIN8, hits give low values
# [7] = locus YGR078C, strain PAC10, hits give low values
# [8] = locus YHR030C, strain SLT2, hits give low values
# [9] = locus YHR087W, strain rtc3, hits give low values
# [10] = locus YJL187C, strain SWE1, hits give low values
# [11] = locus YJR043C, strain POL32, hits give low values
# [12] = locus YJR075W, strain HOC1, hits give low values
# [13] = locus YLR039C, strain RIC1, hits give low values
# [14] = locus YLR058C, strain SHM2 (second series), hits give low values
# [15] = locus YLR085C, strain ARP6, hits give low values
# [16] = locus YLR262C, strain YPT6, hits give low values
# [17] = locus YML094W, strain GIM5, hits give low values
# [18] = locus YMR219W, strain ESC1, hits give low values
# [19] = locus YMR263W, strain SAP30, hits give low values
# [20] = locus YNL153C, strain GIM3, hits give low values
# [21] = locus YNL298W, strain CLA4 (second series), hits give low values
# [22] = locus YNL322C, strain KRE1, hits give low values
# [23] = locus YNR030W, strain Alg12, hits give low values
# [24] = locus YPL055C, strain LGE1, hits give low values
# [25] = locus YPL241C, strain CIN2, hits give low values
# [26] = locus YPR135W, strain CTF4, hits give low values
smiles,measurement,setting,value
O=C1CSCC(=O)N1c1ccc(F)c(Cl)c1,normalized growth,[1],0.993
same,normalized growth,[2],0.994
same,normalized growth,[3],1
same,normalized growth,[4],0.99
same,normalized growth,[5],0.935
same,normalized growth,[6],0.984
same,normalized growth,[7],0.994
same,normalized growth,"locus YGR229C, strain SMI1, hits give low values",0.985
same,normalized growth,[8],0.996
same,normalized growth,[9],0.981
same,normalized growth,[10],1
same,normalized growth,[11],0.925
same,normalized growth,[12],0.989
same,normalized growth,[13],1.02
same,normalized growth,[14],1
same,normalized growth,[15],0.978
same,normalized growth,[16],0.995
same,normalized growth,[17],0.992
same,normalized growth,[18],1
same,normalized growth,[19],0.994
same,normalized growth,[20],0.997
same,normalized growth,[21],0.998
same,normalized growth,[22],0.979
same,normalized growth,[23],0.281 (active)
same,normalized growth,[24],0.97
same,normalized growth,[25],0.378 (active)
same,normalized growth,[26],1
O=C1C2C3C=CC(C3)C2C(=O)N1c1ccc(F)c(F)c1 (stereo unspecified),normalized growth,[1],1.01
same,normalized growth,[2],1.03
same,normalized growth,"locus YCL061C, strain MRC1, hits give low values",0.986
same,normalized growth,[3],0.993
same,normalized growth,[4],0.999
same,normalized growth,[5],0.997
same,normalized growth,[6],1.03
same,normalized growth,[7],0.994
same,normalized growth,[8],1.01
same,normalized growth,[9],0.995
same,normalized growth,[10],1.01
same,normalized growth,[11],0.957
same,normalized growth,[12],1.01
same,normalized growth,"locus YKL190W, strain CNB1, hits give low values",0.99
same,normalized growth,[13],0.995
same,normalized growth,[14],0.981
same,normalized growth,[15],1.06
same,normalized growth,[16],0.992
same,normalized growth,[17],1.01
same,normalized growth,[18],1
same,normalized growth,[19],1
same,normalized growth,[20],0.983
same,normalized growth,[21],0.982
same,normalized growth,[22],1.02
same,normalized growth,[23],1.02
same,normalized growth,[24],1.06
same,normalized growth,[25],0.994
same,normalized growth,[26],0.975
CC1=CC(=O)N(c2ccc(OC(F)(F)F)cc2)C1=O,normalized growth,"locus YAR019C, strain CDC15, hits give low values",0.852 (active)
same,normalized growth,"locus YBL105C, strain PKC1, hits give low values",0.873 (active)
same,normalized growth,"locus YBR135W, strain CKS1, hits give low values",0.857 (active)
same,normalized growth,"locus YBR136W, strain MEC1, hits give low values",0.87 (active)
same,normalized growth,"locus YBR160W, strain CDC28, hits give low values",0.873 (active)
same,normalized growth,"locus YDL017W, strain CDC7, hits give low values",0.872 (active)
same,normalized growth,"locus YDL028C, strain MPS1, hits give low values",0.857 (active)
same,normalized growth,[3],0.869 (active)
same,normalized growth,"locus YDL108W, strain KIN28, hits give low values",0.868 (active)
same,normalized growth,"locus YDL132W, strain cdc53, hits give low values",0.847 (active)
same,normalized growth,"locus YDL214C, strain PRR2, hits give low values",0.467 (active)
same,normalized growth,"locus YDR052C, strain DBF4, hits give low values",0.883 (active)
same,normalized growth,"locus YDR054C, strain cdc34, hits give low values",0.853 (active)
same,normalized growth,"locus YDR226W, strain ADK1, hits give low values",0.862 (active)
same,normalized growth,"locus YDR477W, strain SNF1, hits give low values",0.377 (active)
same,normalized growth,"locus YER123W, strain YCK3, hits give low values",0.281 (active)
same,normalized growth,"locus YER133W, strain GLC7, hits give low values",0.339 (active)
same,normalized growth,"locus YFL009W, strain cdc4, hits give low values",0.849 (active)
same,normalized growth,"locus YFL029C, strain CAK1, hits give low values",0.837 (active)
same,normalized growth,"locus YFR003C, strain YPI1, hits give low values",0.878 (active)
same,normalized growth,"locus YFR019W, strain FAB1, hits give low values",0.512 (active)
same,normalized growth,"locus YFR028C, strain CDC14, hits give low values",0.865 (active)
same,normalized growth,"locus YGR040W, strain KSS1, hits give low values",0.384 (active)
same,normalized growth,"locus YGR052W, strain FMP48, hits give low values",0.421 (active)
same,normalized growth,"locus YGR092W, strain DBF2, hits give low values",0.217 (active)
same,normalized growth,[8],0.283 (active)
same,normalized growth,"locus YHR079C, strain IRE1, hits give low values",0.35 (active)
same,normalized growth,"locus YHR082C, strain KSP1, hits give low values",0.316 (active)
same,normalized growth,"locus YHR205W, strain SCH9, hits give low values",0.331 (active)
same,normalized growth,"locus YIL147C, strain SLN1, hits give low values",0.873 (active)
same,normalized growth,"locus YJL095W, strain BCK1, hits give low values",0.302 (active)
same,normalized growth,"locus YJL128C, strain PBS2, hits give low values",0.9
same,normalized growth,"locus YJL157C, strain FAR1, hits give low values",0.487 (active)
same,normalized growth,"locus YJR016C, strain ILV3, hits give low values",0.862 (active)
same,normalized growth,"locus YJR066W, strain TOR1 (second series), hits give low values",0.39 (active)
same,normalized growth,"locus YJR066W, strain TOR1, hits give low values",0.272 (active)
same,normalized growth,"locus YKL048C, strain ELM1, hits give low values",0.556 (active)
same,normalized growth,"locus YKL067W, strain YNK1, hits give low values",0.509 (active)
same,normalized growth,"locus YKL101W, strain HSL1, hits give low values",0.494 (active)
same,normalized growth,"locus YKL193C, strain SDS22, hits give low values",0.863 (active)
same,normalized growth,"locus YKL203C, strain TOR2, hits give low values",0.382 (active)
same,normalized growth,"locus YLR113W, strain HOG1, hits give low values",0.336 (active)
same,normalized growth,"locus YLR133W, strain CKI1, hits give low values",0.531 (active)
same,normalized growth,"locus YLR403W, strain SFP1, hits give low values",0.326 (active)
same,normalized growth,"locus YML070W, strain DAK1, hits give low values",0.401 (active)
same,normalized growth,"locus YMR001C, strain CDC5, hits give low values",0.854 (active)
same,normalized growth,"locus YMR205C, strain PFK2 (second series), hits give low values",0.563 (active)
same,normalized growth,"locus YMR277W, strain FCP1, hits give low values",0.868 (active)
same,normalized growth,"locus YNL006W, strain LST8, hits give low values",0.885 (active)
same,normalized growth,"locus YNL020C, strain ARK1, hits give low values",0.558 (active)
same,normalized growth,"locus YNL161W, strain CBK1, hits give low values",0.865 (active)
same,normalized growth,"locus YNL183C, strain NPR1, hits give low values",0.201 (active)
same,normalized growth,"locus YNL207W, strain RIO2, hits give low values",0.847 (active)
same,normalized growth,"locus YNL222W, strain SSU72, hits give low values",0.864 (active)
same,normalized growth,"locus YNL307C, strain MCK1 (second series), hits give low values",0.413 (active)
same,normalized growth,"locus YOL078W, strain AVO1, hits give low values",0.858 (active)
same,normalized growth,"locus YOL136C, strain PFK27, hits give low values",0.436 (active)
same,normalized growth,"locus YOR061W, strain CKA2, hits give low values",0.576 (active)
same,normalized growth,"locus YOR119C, strain RIO1, hits give low values",0.384 (active)
same,normalized growth,"locus YOR231W, strain MKK1, hits give low values",0.4 (active)
same,normalized growth,"locus YOR329C, strain SCD5, hits give low values",0.869 (active)
same,normalized growth,"locus YPL031C, strain PHO85, hits give low values",0.311 (active)
same,normalized growth,"locus YPL153C, strain RAD53, hits give low values",0.372 (active)
same,normalized growth,"locus YPL204W, strain HRR25, hits give low values",0.391 (active)
same,normalized growth,"locus YPL209C, strain IPL1, hits give low values",0.862 (active)
same,normalized growth,"locus YPL256C, strain CLN2, hits give low values",0.33 (active)
same,normalized growth,"locus YPR025C, strain CCL1, hits give low values",0.855 (active)
same,normalized growth,"locus YPR106W, strain ISR1, hits give low values",0.901
same,normalized growth,"locus YPR111W, strain DBF20, hits give low values",0.907
same,normalized growth,"strain NNK1, hits give low values",0.893
same,normalized growth,"strain TSCII, hits give low values",0.859 (active)
